Several values for one entry are separate records, joined by “and”; a condition that tells them apart may be missing. Equal entries are not always repeated. Records with an inconclusive call do not appear. Activity calls are given as the source filed them. Unless noted, calls follow the shape of the dose curve; as a rule, active = well fitted cell-killing curve with a large enough effect; inconclusive = small, poorly fitted or top-dose-only effect, or effect the other way; inactive = no such curve, though single readings can be large or run the other way.
Assays:
[1] = Quantitative High-Throughput drug screen in 47 multiple myeloma cell lines against the NCATS MIPE library collection: PE2_PLB cell viability assay (AID 1919869); also: nearly all actives have a fitted effect of over 35% in size
Summary of the method: (§1)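 Plated at 500 cells per well, myeloma lines received MIPE 4.0 compounds by pin tool. Following 48 h culture at 37 °C, CellTiter-Glo luminescence gave viability relative to DMSO and media-only controls.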

[2] = Quantitative High-Throughput drug screen in 47 multiple myeloma cell lines against the NCATS MIPE library collection: PCM6_Riken cell viability assay (AID 1919870); also: nearly all actives have a fitted effect of over 30% in size
Summary of the method: as §1

[3] = Quantitative High-Throughput drug screen in 47 multiple myeloma cell lines against the NCATS MIPE library collection: RPMI8226_ATCC cell viability assay (AID 1919871); also: nearly all actives have a fitted effect of over 30% in size
Summary of the method: as §1

[4] = Quantitative High-Throughput drug screen in 47 multiple myeloma cell lines against the NCATS MIPE library collection: KMS11_JCRBsus cell viability assay (AID 1919873); also: nearly all actives have a fitted effect of over 50% in size
Summary of the method: as §1

[5] = qHTS drug screen for cell cycle checkpoint inhibitors in PARPi-resistant BRCA-mutant ovarian cancer cell lines. (AID 1963452; calls by dose curve); details: PEO1/OlaR viability, CellTiter-Glo luminescence, 96 h; for Z-AUC: stronger effect = lower value
Summary of the method: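 PEO1, PEO4 and PEO1/OlaR ovarian cancer cells, 600 per well, exposed 96 h at 37C to a dilution series. Viability read by CellTiter-Glo luminescence, normalized to DMSO and empty wells; activity summarized as Z-AUC.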

[6] = qHTS for identification of novel therapeutic agents for treatment of microphthalmiaassociated transcription factor (MiT) renal cell carcinoma (RCC) (AID 1963991; calls by dose curve); details: CellTiter-Glo, 48 h; for z-score: stronger effect = lower value; for Potency: active = Z-AUC below -0.8 in all three lines
Summary of the method: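 Curves over 11 concentrations were fitted to CellTiter-Glo luminescence, scaled between empty wells (0%) and DMSO (100%) viability. Cells were UOK109, UOK124 and UOK145 TFE3-fusion RCC lines at 500/well, exposed 48 hours at 37 C.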

[7] = Quantitative High-Throughput drug screen in 47 multiple myeloma cell lines against the NCATS MIPE library collection: KMS28BM_JCRB cell viability assay (AID 1919874); also: nearly all actives have a fitted effect of over 35% in size
Summary of the method: as §1

[8] = Quantitative High-Throughput drug screen in 47 multiple myeloma cell lines against the NCATS MIPE library collection: OPM2_DSMZ cell viability assay (AID 1919872); also: nearly all actives have a fitted effect of over 30% in size
Summary of the method: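 Luminescent ATP measurement with CellTiter-Glo gives viability, scaled between DMSO-only wells (100%) and media-only wells (0%). Cells, 500 per well, faced library compounds for 48 hours at 37C.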

[9] = measured here: PEO1 parental Z-AUC
[10] = TFE3-RCC UOK109 viability, measured here: UOK109 Z-AUC
[11] = TFE3-RCC viability, measured here: UOK124 Z-AUC
[12] = TFE3-RCC viability, measured here: UOK145 Z-AUC
Potency is read from the fitted curve at half-maximal effect.

Row | SMILES | Potency [1] | Potency [2] | Potency [3] | Potency [4] | Z-AUC [5] | Z-AUC [5, 9] | Z-AUC ([5]; measured here: PEO4 Z-AUC) | z-score [6, 10] | z-score [6, 11] | z-score [6, 12] | Potency [7] | Potency ([6]; TFE3-RCC UOK109 viability) | Potency [8] | Potency [5]
1 | CC(C)c1noc(N2CCC(COc3ccc(-c4ccc(S(C)(=O)=O)cc4)nc3)CC2)n1 | inactive | 4.69 µM (active) | 7.43 µM (active) | 1.18 µM (active) | -0.00574 (inactive) | -0.198 | 1.01 | 0.525 | 0.308 | 0.324 |  |  |  | 
2 | CC(C)Nc1cc(C(F)(F)F)cc2nc(NC(=O)c3cccnc3)nn12 | inactive | inactive | inactive | inactive | 0.923 (inactive) | 0.905 | 1.12 |  |  |  | inactive |  |  | 
3 | C1Cc2[nH]nc(-c3nn[nH]n3)c2C1 | inactive | inactive | inactive |  | -0.759 (inactive) | -0.47 | -0.646 | -0.0239 | 0.708 | 0.169 | inactive |  |  | 
4 | Cc1cccc(C=NNc2cc(N3CCOCC3)nc(OCCc3ccccn3)n2)c1 | 18.7 µM (active) |  | 18.7 µM (active) | 2.64 µM (active) |  |  |  | -0.897 | -1.42 | -0.962 |  | 0.118 µM (active) |  | 
5 | N#CCNC(=O)c1ccc(-c2ccnc(Nc3ccc(N4CCOCC4)cc3)n2)cc1 | 2.96 µM (active) | 3.32 µM (active) | 16.6 µM (active) | 7.43 µM (active) | -0.322 (inactive) | 0.159 | 0.613 |  |  |  | 7.43 µM (active) |  |  | 
6 | COc1cc2ncn(-c3cc(OCc4ccccc4C(F)(F)F)c(C(N)=O)s3)c2cc1OC | 18.7 µM (active) |  | 5.26 µM (active) | 0.296 µM (active) | -1.24 (inactive) | -0.678 | -1.55 |  |  |  | 0.526 µM (active) |  |  | 
7 | O=C(Nc1nc2cccc(-c3ccc(CN4CCS(=O)(=O)CC4)cc3)n2n1)C1CC1 | 16.6 µM (active) | 16.6 µM (active) | 18.7 µM (active) | 13.2 µM (active) | 0.985 (inactive) | 0.544 | 0.638 |  |  |  | 14.8 µM (active) |  |  | 
8 | CC(=O)SC[C@@H](C)C(=O)N1CCC[C@H]1C(=O)N[C@@H](Cc1ccccc1)C(=O)O | inactive | inactive | inactive | inactive | 0.0192 (inactive) | -0.242 | -0.303 |  |  |  | inactive |  |  | 
9 | CCc1c2c(nc3ccc(O)cc13)-c1cc3c(c(=O)n1C2)COC(=O)[C@]3(O)CC | 0.148 µM (active) |  | 1.32 µM (active) |  |  | -3.8 | -3.13 | -1.63 | -2.08 | -2.56 | 0.0743 µM (active) | 0.469 µM (active) | 1.18 µM (active) | 0.0062 µM (active)
10 | O=C1CCC[C@@H]2[C@H]3CCC[N+]4([O-])CCC[C@@H](CN12)[C@@H]34 (some centres not stated) | inactive |  |  |  |  |  |  | 0.308 | 0.251 | 0.512 |  |  | inactive | 
11 | O=C(O)Cn1nnc(-c2cc(N3CCC(Oc4cc(F)ccc4Br)CC3)no2)n1 | inactive |  | inactive |  | -0.81 (inactive) | -0.799 | -1.41 | 0.654 | 0.371 | 1.36 | inactive |  | inactive | 
12 | CC(=O)c1c(C)c2cnc(Nc3ccc(N4CCNCC4)cn3)nc2n(C2CCCC2)c1=O | 18.7 µM (active) | 5.9 µM (active) |  |  |  |  |  |  |  |  | 23.5 µM (active) |  |  | 
13 | CNC(=O)c1ccc(-c2cnc3ncc(Cc4ccc5ncccc5c4)n3n2)cc1F |  |  | inactive | inactive | -0.273 (inactive) | 1.03 | 0.0538 |  |  |  | inactive |  | inactive | 
14 | CCNC(=O)Nc1ccc2ncc(Nc3ccc(C)cc3)nc2n1 |  |  |  | 18.7 µM (active) |  |  |  |  |  |  |  |  | inactive | 
15 | C[C@@H](Oc1cc(-n2cnc3ccc(CN4CCN(C)CC4)cc32)sc1C(N)=O)c1ccccc1C(F)(F)F |  | 13.2 µM (active) |  | 0.0235 µM (active) | -0.926 (inactive) | -1.54 | -1.51 | -0.886 | -1.58 | -1.64 |  | 6.62 µM (active) | 0.059 µM (active) | 
16 | COC(=O)Nc1nc2ccc(C(=O)c3ccc(F)cc3)cc2[nH]1 |  |  |  |  | -0.379 (inactive) | -1.33 | -1.13 | -1.13 | -1.2 | -0.98 | 0.332 µM (active) | 1.87 µM (active) | 0.935 µM (active) | 
17 | Cc1c(NC(=O)OC[C@@H]2COCCN2)cn2ncnc(Nc3ccc4c(cnn4Cc4cccc(F)c4)c3)c12 | 5.26 µM (active) |  |  | 26.4 µM (active) | -1.36 (inactive) and 1.21 (inactive) | -0.48 and 1.05 | -1.04 and 1.11 | -1.82 | -1.81 | -2.05 |  | 0.118 µM (active) |  | 

Source: PubChem BioAssay (NCATS)
